The campaign covered roughly 48,000 compounds. About 13,000 (27%) showed an effect of 50% or more. This is one part of the list.
tested on: Wolbachia pipientis; test: Anti-Wolbachia Cell-Based Screen; format: functional; parameters: scale not given: in the data most compounds retested in dose-response had high values; details: 5 µM

| SMILES | Percent Effect [%] |
| --- | --- |
| Cc1oc(-c2ccco2)nc1CC(=O)N1CCN(CC(C)O)CC1 (centres undefined) | 16.55 |
| COCCN1CCC2(COCc3cnc(-c4ccccc4)nc32)C1.O=C(O)C(F)(F)F (centres undefined) | 89.12 |
| O=C(NCCc1c[nH]cn1)c1ccccc1C1CCNC1 (centres undefined) | -4.788 |
| COc1cccc(CC(C)NC(=O)NC(C)C)c1 (centres undefined) | -4.746 |
| COc1ncccc1CN1CCC2(CC1)COCCN2C.O=C(O)C(F)(F)F.O=C(O)C(F)(F)F | -5.344 |
| CO[C@H]1CCN(S(=O)(=O)N(C)C)[C@@H]2CN(Cc3cccnc3)C[C@H]12.O=C(O)C(F)(F)F.O=C(O)C(F)(F)F | 0.8682 |
| CC(C)NC(=O)NC[C@H]1C[C@@H]2CCN1C[C@@H]2CN(C)c1ccccc1 | -10.33 |
| COc1cccc([C@@H]2CCN(Cc3ccc4ccccc4n3)C[C@H]2O)c1 | -2.697 |
| Cn1cc(CN2C[C@H]3CCC[C@@]3(COc3ccccn3)C2)cn1.O=C(O)C(F)(F)F.O=C(O)C(F)(F)F | 101.4 |
| CCNC(=O)c1cn(C(C)(C)C)c2ncccc12 | 133.4 |
| CCN1CCN(C)C2(CCN(Cc3cccc(C)n3)CC2)C1=O.O=C(O)C(F)(F)F.O=C(O)C(F)(F)F | -10.53 |
| C/C(=C\c1ccco1)CN(C)C(C)Cc1ccccn1 (centres undefined) | -10.17 |
| CC[C@]12CN3C[C@](C)(CN(C1)C3c1[nH]c(=O)[nH]c(=O)c1C)C2=O (some centres undefined) | 105.1 |
| Clc1ccc(-n2nnnc2C2(NCc3ccco3)CCCCC2)cc1 | 73.59 |
| c1cc(CN2CCSC3(CCCCC3)C2)no1 | -28.1 |
| N#CC1(c2ccccc2)CCN(C(=O)C2CCCN(CC(N)=O)C2)CC1 (centres undefined) | -8.527 |
| CC(C)(C)c1cc(=O)[nH]c(C2(N)CCCCC2)n1.Cl | -23.57 |
| CC(C)C(=O)N1C[C@H]2CCCN[C@H]2C1.Cl | -7.068 |
| Cl.NC1(c2nc(C(F)(F)F)cc(=O)[nH]2)CCCCC1 | -23.28 |
| O=C(C1CCN(S(=O)(=O)N2CCCC2)CC1)N1CCC2(CC1)OCCO2 | 110.6 |
| Cc1ccc(N2C[C@@H]3CCCO[C@@H]3[C@H](N3CCCC3)C2)nn1.O=C(O)C(F)(F)F.O=C(O)C(F)(F)F | -4.873 |
| CN1CCCC1c1ccc(N2CCOCC2)cn1 (centres undefined) | 81.49 |
| Cc1ccc(C(=O)N2C[C@H](N3CCOCC3)[C@@H]3OCCC[C@@H]32)cn1.O=C(O)C(F)(F)F.O=C(O)C(F)(F)F | 103.6 |

| SMILES | Percent Effect [%] |
| --- | --- |
| Fc1cnc(N2CCN3C[C@H](Oc4cncnc4)C[C@H]3C2)nc1.O=C(O)C(F)(F)F.O=C(O)C(F)(F)F | 110.2 |
| COc1cccc(CC(C)NCC(=O)Nc2ccccc2C)c1 (centres undefined) | 0.2022 |
| Cc1ccc(N2C[C@@H]3CN(Cc4ccsc4)CCO[C@@H]3C2)nn1.O=C(O)C(F)(F)F.O=C(O)C(F)(F)F | -3.128 |
| Fc1cnc(N2CC3(CCN(CC4CC4)C3)C2)nc1.O=C(O)C(F)(F)F | 6.625 |
| N#Cc1ccc(NCCc2n[nH]c(=O)[nH]2)cc1Cl | -5.304 |
| O=C(C1CC(=O)N(c2ccccc2Br)C1)N1CCC2(CC1)OCCO2 (centres undefined) | -9.549 |
| COCC(=O)NC(C)Cc1cccc(Br)c1 (centres undefined) | -14.37 |
| Cc1cccnc1CN1CCC2(CC(Nc3ccncn3)C2)C1 (centres undefined) | 130.7 |
| CN(c1ncccc1C#N)C1CCN(Cc2ccncc2)CC1 | -9.884 |
| O=C1NC[C@H]2CN(Cc3nccs3)CCN12 | 4.843 |
| CC1=N[C@@]2(CC[C@@H]3CN(CC(C)C)C[C@@H]32)C(=O)N1 | -12.28 |
| CSc1ncc(CN2C[C@H]3CC[C@@H]2CN(C2CCOCC2)C3)cn1 | -8.939 |
| Cn1cc(CN2C[C@H]3CN(c4cncnc4)C(=O)[C@H]3C2)cn1.O=C(O)C(F)(F)F | -0.6359 |
| Cn1cc(CN2CCC[C@]3(C[C@H](Oc4ccccn4)CO3)C2)cn1 | 94 |
| c1c[nH]c2nc(C3CCNCC3)nc-2c1 | 118.5 |
| CNC(=O)c1ccc2c(c1)C1(CCN(C(C)C)CC1)C(=O)N2.O=C(O)C(F)(F)F | 95.47 |
| CC(C)c1cc(CN2CCN(c3cccnc3)CC2)n(C)n1 | 9.429 |
| O=S(=O)(NC[C@H]1C[C@@H]2CCN1C[C@@H]2CN1CCCC1)c1ccc(Cl)cc1 | 14.89 |
| Cc1cnn(CC(C)NCCc2cccs2)c1 (centres undefined) | 11.98 |
| CCC[C@]12CN3C[C@](C)(CN(C1)C3c1[nH]c(=O)[nH]c(=O)c1C)C2=O (some centres undefined) | 118.8 |
| CN(C)c1cc(C2CCCNC2)ccn1.Cl.Cl (centres undefined) | 113.5 |
| CCC1=N[C@@]2(CC[C@@H]3CN(CC)C[C@@H]32)C(=O)N1C | 107.7 |
| O=C(N1CCCO1)[C@@]12CCO[C@@H]1CCN(Cc1cccnc1)C2.O=C(O)C(F)(F)F.O=C(O)C(F)(F)F | 92.31 |

| SMILES | Percent Effect [%] |
| --- | --- |
| Cc1nc(O)cc(CN2CC=C(c3cnn(-c4ccccc4)c3)CC2)n1 | 3.563 |
| CCN1CCC2(CCC1=O)CN(c1ccnc(SC)n1)CCN2C (centres undefined) | -2.766 |
| O=C(CC1CC1)N[C@@H]1CN(Cc2ccncc2)C[C@@H]2CCCO[C@@H]21.O=C(O)C(F)(F)F.O=C(O)C(F)(F)F | -9.965 |
| CN(C)[C@@H]1CN(C(=O)Cc2ccc(F)cc2)[C@@H]2CCCO[C@H]12.O=C(O)C(F)(F)F | 85.9 |
| c1ccc(COC[C@@]23CCC[C@@H]2CN(Cc2ccccn2)C3)nc1 | -0.5697 |
| CO[C@H]1CN(CC2CC2)[C@@H]2CCCO[C@H]12.O=C(O)C(F)(F)F | 102.7 |
| Clc1ccccc1CNC(Cn1cncn1)c1ccccc1 (centres undefined) | -5.969 |
| O=C(Cc1ccccn1)N1C[C@H]2CN(Cc3ccccn3)C[C@H]2C1 | 97.89 |
| Cc1ncc2c(n1)CCCC2NC(=O)c1cnn(Cc2ccccc2)c1 (centres undefined) | 108 |
| O=C(NC[C@H]1C[C@@H]2CCN1C[C@@H]2CN1CCCCC1)Nc1ccsc1 | 3.271 |
| O=C(CCc1ccsc1)N1CCC(C(=O)O)(c2ccccc2)CC1 | 7.958 |
| O=C(O)C(F)(F)F.O=C(O)C(F)(F)F.O=C(O)C(F)(F)F.c1cnc(NC[C@H]2OC[C@@H]3CCN(Cc4nccs4)C[C@@H]32)nc1 | 101 |
| O=C(c1cccnc1-n1cncn1)N1CCC(Nc2ccccc2)CC1 | 0.1986 |
| c1ccc(CN2CC[C@H]3CO[C@H](CNc4ncccn4)[C@H]3C2)nc1 | -4.696 |
| Cc1oncc1C(=O)N[C@@H]1CN(C2CCC2)C[C@@H]2CCCO[C@@H]21.O=C(O)C(F)(F)F | 88.41 |
| O=C(O)C(F)(F)F.O=C(O)C(F)(F)F.O=C([C@H]1CN(Cc2ccncc2)C[C@H]2OCC[C@@H]12)N1CCCCO1 | 11.08 |
| COc1ccc(CNC(C)Cn2cccn2)c(OC)c1OC.Cl (centres undefined) | 98.57 |
| Cc1cccc(CN2CC[C@@H]3[C@@H]2CCN3Cc2cccs2)n1.O=C(O)C(F)(F)F.O=C(O)C(F)(F)F | 102.2 |
| O=C(Nc1ccccc1)[C@H]1CN2CCC1C[C@@H]2Cn1cc(CO)nn1 (some centres undefined) | -4.286 |
| CC(Cc1c(F)cccc1F)NC(=O)Nc1cnn(CC(N)=O)c1 (centres undefined) | 0.8263 |
| CCc1nc(CNC(C)Cn2cccn2)cs1 (centres undefined) | 2.575 |
| CC(C)N1CCO[C@H]2CN(C(=O)Cc3ccsc3)C[C@H]21.O=C(O)C(F)(F)F | 16.26 |
| CCCn1cc(C(=O)NC(C(=O)O)c2ccccc2C(F)(F)F)c(C)n1 (centres undefined) | 7.837 |

| SMILES | Percent Effect [%] |
| --- | --- |
| O=C(O)C(F)(F)F.O=C(O)C(F)(F)F.c1ccc(CO[C@@H]2C[C@H]3CN(c4ncccn4)CCN3C2)cc1 | 2.223 |
| COC(=O)c1ccc(C2SCC(=O)Nc3ccsc32)cc1 (centres undefined) | -2.415 |
| Fc1cnc(N2CCN3C[C@H](Oc4cccnc4)C[C@H]3C2)nc1.O=C(O)C(F)(F)F.O=C(O)C(F)(F)F.O=C(O)C(F)(F)F | 90.39 |
| CCS(=O)(=O)N1CCc2ccc(NC(=O)Nc3cccc(C#N)c3)cc21 | 97.92 |
| CN1CCN([C@H]2COC[C@@H]3CN(Cc4cccnc4)C[C@@H]32)CC1 | 3.012 |
| O=C(O)CC(O)(CC(=O)O)C(=O)O.O[C@@]1(c2ccccn2)CC[C@H]2CN(Cc3cccc(Cl)c3Cl)C[C@H]21 | -2.173 |
| O=C([C@H]1C[C@H]2OCC[C@H]2N(Cc2ccncc2)C1)N1CCCCO1 | -15.5 |
| O=C(N[C@H]1COC[C@@H]1N1CCCC1)c1csc(Cc2ccccc2)n1 | 115.4 |
| COc1cc(N2C[C@H]3CCN(CCN4CCCC4)C[C@H]3C2)ncn1.O=C(O)C(F)(F)F.O=C(O)C(F)(F)F | -9.875 |
| C/C(=C\c1ccco1)CN(C)C(C)Cc1cc(C)ccn1 (centres undefined) | 32.02 |
| O=C(NCC1CC[C@@]2(CNCCOC2)O1)c1cccnc1 (some centres undefined) | -3.368 |
| Cl.N#CC1(C(=O)NCC2CCC3(CCNCC3)O2)CC1 (centres undefined) | -12.24 |
| O=C1[C@H]2CN(C3CCOCC3)C[C@H]2CN1Cc1cccnc1 | -4.896 |
| CC(=O)N1C[C@H]2CCCC(N3CCN(c4ncccn4)CC3)[C@H]2C1.O=C(O)C(F)(F)F.O=C(O)C(F)(F)F (some centres undefined) | -9.605 |
| O=C1N(Cc2ccccn2)C[C@H]2CN(C3CCC3)CCN12 | -6.605 |
| COCCN1CCN(S(C)(=O)=O)Cc2cccnc21 | 94.34 |
| COc1ccc(CCN)cc1-c1ccc(S(C)(=O)=O)cc1 | -7.949 |
| CCCn1cc(C(=O)NCCS(N)(=O)=O)c2ccccc21 | 15.61 |
| CNCC[C@H]1CC(C)(C)Oc2ccc(C)cc21 | 99.82 |
| CN(C)C(=O)CN1CC[C@@H]2O[C@@H](COCc3cccnc3)CC[C@@H]21.O=C(O)C(F)(F)F.O=C(O)C(F)(F)F | -11.44 |
